Inconclusive results are not listed. Calls of active or inactive are those of the source.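 The calls were made as follows, unless noted: active = aptamer binding inhibition above 30%, about 3 SD of noise from non-fluorescent compounds; inactive = inhibition at or below 30%.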

The text below walks through data of PubChem BioAssay.

A short description of assay [1]: rapamycin-like changes in RPL19A-GFP expression – cell-based, S. cerevisiae, multiplex flow cytometry, primary screen (AID 1862; in the data active = percent of DMSO control GFP below about 86%;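 also: lower values mimic rapamycin by blocking the RPL19A rise seen in DMSO cells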). The conditions noted are these: S. cerevisiae RPL19A-GFP strain, flow cytometry fluorescence, 3 h; at 10 µM; stronger effect = lower value.
A short description of assay [2]: TOR pathway GLN3 branch reporter MEP2-GFP changes – S. cerevisiae, multiplex flow cytometry, primary screen (AID 1867;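 active = GFP response, as percent of the DMSO control, above the screen-wide mean plus 3 SD, about 139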;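 also: median GFP channel fluorescence of barcode-gated MEP2-GFP cells measured by flow cytometry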). Conditions: S. cerevisiae MEP2-GFP strain, 3 h, at 10 µM, stronger effect = higher value, 100% means same as DMSO wells. In general terms: A flow cytometer gives signals particle by particle.
Assay [3] can be described thus: TOR pathway RTG branch CIT2 reporter changes – S. cerevisiae, GFP fusion, multiplex flow cytometry, primary screen (AID 1870;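 active = percent response above a set limit, the screen-wide mean plus 3 SD, cut at about 130% in these data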;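 also: barcoded CIT2-GFP strain pooled with four other GFP strains with rapamycin as positive control; median GFP fluorescence per well over plate mean of DMSO wells so 100% = DMSO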). The conditions noted are these: S. cerevisiae CIT2-GFP expression, 3 h, at 10 µM, stronger effect = higher value.
Assay [4] is described as follows: TOR pathway LAP4-GFP level changes – S. cerevisiae, multiplex flow cytometry, primary screen (AID 1873;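 active = GFP signal, as percent of the solvent control, above the screen mean plus 3 SD, about 149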). Conditions: S. cerevisiae LAP4-GFP expression, 3 h, at 10 µM, stronger effect = higher value.
Assay [5] can be described thus: yeast AGP1-GFP level changes, GLN3 branch – cell-based, multiplex flow cytometry, S. cerevisiae, primary screen (AID 1887;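 active = GFP signal above the screen-wide mean plus 3 SD, that is over about 124.5% of the solvent control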;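 also: AGP1-GFP fusion strain of S. cerevisiae within a five-strain barcoded multiplex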). The conditions noted are these: 3 h, at 10 µM, stronger effect = higher value.
A short description of assay [6]: reduced mouse 2C T cell binding to pMHC/ICAM-1 vesicles – MLPCN validation set, flow cytometry, LFA-1/ICAM-1 modulator project, pilot screen (AID 2523;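 active = response below a set limit, under 55% cells CD8-positive and vesicle-bound, and CD8 cells' 90th-percentile brightness under 279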;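 as to vesicle binding response: mean PE anti-B7-1 fluorescence of CD8+ cells relative to row control; 100% = QL9-loaded vesicles with DMSO vehicle in the same plate row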). Conditions: 2C mouse CD8+ T cells, at 7 µM, stronger effect = lower value; double positive events: measured here: CD8+/vesicle+ event percentage.
Assay [7] deals with Integrin beta-1 (Homo sapiens) + Integrin alpha-4 (Homo sapiens) (UniProt P13612+P05556). Briefly: alpha4beta1 integrin LIBS antibody binding reduction – U937 cells, HUTS-21 mAb, flow cytometry, validation set, VLA-4 allosteric modulator project, pilot screen (AID 2674;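 active = inhibition above 50%, about 3 SD of the validation set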;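 also: antibody binding induced by the VLA-4 ligand LDV present at three times its Kd; 0% = LDV ligand with antibody and no compound and 100% = antibody without LDV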). Conditions: HUTS-21 LIBS mAb binding, at 6.7 µM, stronger effect = higher value, binding induced by LDV ligand.
Integrin beta-1 (Homo sapiens) + Integrin alpha-4 (Homo sapiens), sequence (P05556 whole entry, looked up): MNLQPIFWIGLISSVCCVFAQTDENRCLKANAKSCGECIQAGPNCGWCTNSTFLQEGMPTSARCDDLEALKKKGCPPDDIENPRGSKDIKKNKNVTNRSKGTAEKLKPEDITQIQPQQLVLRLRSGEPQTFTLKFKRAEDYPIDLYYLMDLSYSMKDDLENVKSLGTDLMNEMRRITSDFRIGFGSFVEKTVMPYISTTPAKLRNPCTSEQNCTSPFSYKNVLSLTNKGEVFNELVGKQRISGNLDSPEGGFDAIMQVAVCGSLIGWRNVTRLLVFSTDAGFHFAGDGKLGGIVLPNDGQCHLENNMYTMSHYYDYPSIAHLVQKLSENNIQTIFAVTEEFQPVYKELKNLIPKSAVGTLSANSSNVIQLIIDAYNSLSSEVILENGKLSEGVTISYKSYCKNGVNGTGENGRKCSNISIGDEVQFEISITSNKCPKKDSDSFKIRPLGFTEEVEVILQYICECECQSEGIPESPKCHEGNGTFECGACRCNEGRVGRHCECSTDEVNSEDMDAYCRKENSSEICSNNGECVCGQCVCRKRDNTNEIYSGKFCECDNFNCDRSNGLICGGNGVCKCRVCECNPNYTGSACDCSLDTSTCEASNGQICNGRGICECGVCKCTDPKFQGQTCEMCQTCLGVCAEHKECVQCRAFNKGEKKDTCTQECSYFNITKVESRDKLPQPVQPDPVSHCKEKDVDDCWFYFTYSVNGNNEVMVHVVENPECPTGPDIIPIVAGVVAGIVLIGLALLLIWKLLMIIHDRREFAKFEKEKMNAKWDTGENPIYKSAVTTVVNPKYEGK
Integrin beta-1 (Homo sapiens) + Integrin alpha-4 (Homo sapiens), sequence (P13612 whole entry, looked up): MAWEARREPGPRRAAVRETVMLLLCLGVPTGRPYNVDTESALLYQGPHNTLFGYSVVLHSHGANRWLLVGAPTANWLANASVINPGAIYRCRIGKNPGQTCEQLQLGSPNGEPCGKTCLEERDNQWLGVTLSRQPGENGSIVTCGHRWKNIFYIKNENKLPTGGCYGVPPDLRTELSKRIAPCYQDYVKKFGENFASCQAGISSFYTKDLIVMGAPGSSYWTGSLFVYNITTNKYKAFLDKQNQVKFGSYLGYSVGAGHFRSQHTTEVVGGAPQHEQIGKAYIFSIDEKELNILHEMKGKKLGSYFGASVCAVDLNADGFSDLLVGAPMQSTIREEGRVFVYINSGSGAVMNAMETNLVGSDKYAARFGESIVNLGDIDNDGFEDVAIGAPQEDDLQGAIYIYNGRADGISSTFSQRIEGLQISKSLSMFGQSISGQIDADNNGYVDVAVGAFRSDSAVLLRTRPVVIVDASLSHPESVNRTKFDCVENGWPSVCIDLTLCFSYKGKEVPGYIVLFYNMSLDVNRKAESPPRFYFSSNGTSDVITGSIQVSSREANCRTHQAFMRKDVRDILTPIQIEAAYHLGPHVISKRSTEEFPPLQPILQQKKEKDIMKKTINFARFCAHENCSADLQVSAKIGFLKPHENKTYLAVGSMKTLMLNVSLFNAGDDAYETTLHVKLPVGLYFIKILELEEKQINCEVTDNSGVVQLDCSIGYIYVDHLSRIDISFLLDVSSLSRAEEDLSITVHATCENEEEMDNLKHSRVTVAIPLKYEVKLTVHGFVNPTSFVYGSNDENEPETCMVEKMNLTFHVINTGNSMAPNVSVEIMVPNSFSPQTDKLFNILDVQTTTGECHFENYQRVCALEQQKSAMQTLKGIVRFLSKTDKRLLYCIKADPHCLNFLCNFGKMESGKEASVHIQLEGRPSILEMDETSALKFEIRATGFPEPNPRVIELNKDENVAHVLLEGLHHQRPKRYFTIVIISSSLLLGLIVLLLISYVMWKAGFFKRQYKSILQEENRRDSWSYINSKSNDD
Assay [8] can be described thus: calorie-restriction mimetic ROS inhibitors, yeast – validation compound set, pilot screen (AID 2706;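 active = superoxide response below 65% of plate, a cut near 3 SD across the whole screen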;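 also: yeast exposed to compound for one week at 30 degrees C before staining; 100% = mean of all compound wells on the same plate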). The conditions noted are these: S. cerevisiae aging, superoxide DHE fluorescence; at 10 µM; stronger effect = lower value.
For assay [9], the target named is Beta-adrenergic receptor kinase 1 (Homo sapiens) (UniProt P25098). Briefly: GRK2 binders displacing RNA aptamer, biochemical, validation, human GRK2, bead flow cytometry (AID 488806). The conditions noted are these: bead-bound GRK2, FAM-aptamer displacement, at 10 µM, stronger effect = higher value.
Beta-adrenergic receptor kinase 1 (Homo sapiens), sequence (P25098 whole entry, looked up): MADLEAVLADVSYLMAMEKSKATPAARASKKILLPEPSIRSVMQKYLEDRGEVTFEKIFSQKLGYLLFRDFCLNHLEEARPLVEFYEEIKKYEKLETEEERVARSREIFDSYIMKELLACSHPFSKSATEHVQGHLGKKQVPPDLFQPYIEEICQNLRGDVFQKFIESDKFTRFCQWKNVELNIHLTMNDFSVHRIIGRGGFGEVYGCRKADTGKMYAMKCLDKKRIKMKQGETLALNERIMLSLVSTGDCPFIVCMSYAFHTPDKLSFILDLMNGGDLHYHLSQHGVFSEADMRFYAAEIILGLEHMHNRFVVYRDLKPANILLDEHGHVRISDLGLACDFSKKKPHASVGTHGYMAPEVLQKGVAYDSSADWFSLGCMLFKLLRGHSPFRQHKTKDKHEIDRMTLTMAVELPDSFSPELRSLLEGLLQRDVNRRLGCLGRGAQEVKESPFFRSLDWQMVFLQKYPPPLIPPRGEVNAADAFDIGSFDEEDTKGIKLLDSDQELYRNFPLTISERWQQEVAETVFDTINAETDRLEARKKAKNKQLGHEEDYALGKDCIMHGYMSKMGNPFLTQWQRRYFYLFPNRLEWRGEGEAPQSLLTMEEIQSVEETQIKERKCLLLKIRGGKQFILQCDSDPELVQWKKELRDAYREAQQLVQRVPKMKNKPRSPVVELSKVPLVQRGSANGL
For assay [10], the target named is Beta-2 adrenergic receptor (Homo sapiens) (UniProt P07550). Briefly: agonist-induced loss of surface beta2AR – cell-based, FAP fluorogen, flow cytometry, validation set, pilot screen (AID 504459;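 active = percent response above 42, roughly 3 SD of non-fluorescent test compounds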;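 also: agonist-driven loss of surface beta2AR via internalization measured by FAP dye flow cytometry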). The conditions noted are these: Am2.2-beta2AR cells, at 10 µM, stronger effect = higher value.
Beta-2 adrenergic receptor (Homo sapiens), sequence (P07550 whole entry, looked up): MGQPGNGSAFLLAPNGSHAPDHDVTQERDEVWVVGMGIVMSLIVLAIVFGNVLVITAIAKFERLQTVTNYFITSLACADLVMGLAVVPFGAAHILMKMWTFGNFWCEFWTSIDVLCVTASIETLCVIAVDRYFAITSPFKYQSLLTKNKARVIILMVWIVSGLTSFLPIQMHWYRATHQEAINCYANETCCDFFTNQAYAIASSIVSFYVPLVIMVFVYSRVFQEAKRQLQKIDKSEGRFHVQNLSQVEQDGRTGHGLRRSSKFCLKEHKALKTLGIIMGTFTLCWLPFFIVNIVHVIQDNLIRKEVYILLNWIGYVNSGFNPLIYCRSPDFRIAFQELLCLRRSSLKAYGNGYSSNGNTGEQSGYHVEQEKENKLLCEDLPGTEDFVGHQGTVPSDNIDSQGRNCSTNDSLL
Assay [11] has as its target AP-2 complex subunit beta (Homo sapiens) (UniProt P63010). Briefly: beta-arrestin/AP2 interaction blockers – biochemical, validation set, GST-AP2 beads, flow cytometry, pilot screen (AID 504541;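 active = inhibition above 54%, about 3 SD of non-fluorescent compounds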;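 also: AP2 carries R879A mutation and is captured from E. coli lysate; bead-bound FITC arrestin peptide fluorescence measuring arrestin peptide binding to AP2; 0% = DMSO wells and 100% = excess unlabeled arrestin peptide control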). The conditions noted are these: FITC arrestin peptide, at 10 µM, stronger effect = higher value, AP2 beta2 appendage fragment, R879A mutant.
Assay [12] in a line: cytosolic pH regulators acting via V-ATPase – S. cerevisiae, pHLuorin, HTS validation (AID 504600; in the data active = response above about 15%;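 also: plate controls were DMSO for no effect and reference compound for full effect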). Conditions: V-ATPase proton transport, at 10 µM, stronger effect = higher value.
Assay [13] has as its system anti-desmoglein-3 scFv antibody binding to human DSG3. As to the kind of experiment: blockers of pathogenic pemphigus antibody–desmoglein-3 binding – biochemical, validation compound set, bead-based, flow cytometry, pilot screen (AID 588368;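 active = binding below the plate cutoff, the plate median minus 3 SD, with a reading above zero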;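 also: signal is the median channel fluorescence of bead-bound GFP antibody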). Conditions: Protein G beads, DSG3-Fc, scFv-GFP binding, at 10 µM, stronger effect = lower value.
Assay [14] can be described thus: Nile Red efflux blockade in pump-expressing yeast – validation compound set, multiplex, phenotypic, pilot screen (AID 588506;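 active = efflux inhibition above 0.42, the validation set average plus 4 SD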;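 also: Nile Red retained in cells so higher fluorescence means more efflux inhibition; 0 = negative control wells and 1 = enniatin B 25 µM full block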). The conditions noted are these: S. cerevisiae pump-expressing triplex, Nile Red efflux flow cytometry; at 10 µM; stronger effect = higher value; the pumps come from Candida albicans.
Assay [15] addresses ATP-binding cassette sub-family B member 6 (Homo sapiens) (UniProt Q9NP58). As to the kind of experiment: blockers of ABCB6-driven porphyrin uptake – K562-ABCB6 cells, flow cytometry, validation set, pilot screen (AID 588550;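 active = inhibition above the screen-wide mean plus 3 SD, about 51%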;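 also: 0% = DMSO wells and 100% = benzethonium chloride 70 µM positive control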). The conditions noted are these: K562-ABCB6 porphyrin accumulation, 1 h, at 10 µM, stronger effect = higher value.
Assay [16] can be described thus: AML differentiation inducers, ER-HoxA9 marrow cells – cell-based, GFP/MAC1 double positive, flow cytometry, validation set, primary screen (AID 588685;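 active = differentiation response of at least 50%, scaled between solvent and reference control, from cells with both markers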;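 also: compound exposure lasts four days before antibody staining and flow analysis; 0% = DMSO wells and 100% = 5 µM fulvestrant positive control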). The conditions noted are these: stronger effect = higher value, normalized: vehicle 0, fulvestrant 100.

AP-2 complex subunit beta (Homo sapiens), sequence (P63010 whole entry, looked up, the tested form may be a part, one chain of several): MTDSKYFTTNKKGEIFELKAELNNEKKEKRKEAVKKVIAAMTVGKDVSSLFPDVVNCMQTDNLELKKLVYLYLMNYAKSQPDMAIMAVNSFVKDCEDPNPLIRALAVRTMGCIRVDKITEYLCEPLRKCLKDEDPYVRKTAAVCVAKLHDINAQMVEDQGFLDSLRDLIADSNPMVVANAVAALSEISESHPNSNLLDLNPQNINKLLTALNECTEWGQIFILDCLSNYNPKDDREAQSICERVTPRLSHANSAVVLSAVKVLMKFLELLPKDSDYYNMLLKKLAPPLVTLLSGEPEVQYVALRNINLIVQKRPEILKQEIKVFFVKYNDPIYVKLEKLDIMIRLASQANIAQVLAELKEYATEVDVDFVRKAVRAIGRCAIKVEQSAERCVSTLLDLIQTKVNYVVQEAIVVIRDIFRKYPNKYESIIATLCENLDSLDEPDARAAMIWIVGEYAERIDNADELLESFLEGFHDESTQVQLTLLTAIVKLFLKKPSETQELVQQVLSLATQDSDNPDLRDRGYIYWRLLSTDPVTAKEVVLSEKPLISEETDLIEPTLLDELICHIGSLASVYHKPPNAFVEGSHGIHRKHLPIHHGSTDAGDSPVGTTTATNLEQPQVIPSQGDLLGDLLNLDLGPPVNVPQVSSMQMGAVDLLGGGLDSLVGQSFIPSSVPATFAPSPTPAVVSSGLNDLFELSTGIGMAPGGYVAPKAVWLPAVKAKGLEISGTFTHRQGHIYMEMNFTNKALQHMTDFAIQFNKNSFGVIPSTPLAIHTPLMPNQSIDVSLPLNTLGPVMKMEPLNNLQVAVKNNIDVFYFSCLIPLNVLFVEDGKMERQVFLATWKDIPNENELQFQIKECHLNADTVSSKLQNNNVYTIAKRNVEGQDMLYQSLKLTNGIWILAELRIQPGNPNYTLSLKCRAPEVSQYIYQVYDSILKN
ATP-binding cassette sub-family B member 6 (Homo sapiens), sequence (Q9NP58 whole entry, looked up): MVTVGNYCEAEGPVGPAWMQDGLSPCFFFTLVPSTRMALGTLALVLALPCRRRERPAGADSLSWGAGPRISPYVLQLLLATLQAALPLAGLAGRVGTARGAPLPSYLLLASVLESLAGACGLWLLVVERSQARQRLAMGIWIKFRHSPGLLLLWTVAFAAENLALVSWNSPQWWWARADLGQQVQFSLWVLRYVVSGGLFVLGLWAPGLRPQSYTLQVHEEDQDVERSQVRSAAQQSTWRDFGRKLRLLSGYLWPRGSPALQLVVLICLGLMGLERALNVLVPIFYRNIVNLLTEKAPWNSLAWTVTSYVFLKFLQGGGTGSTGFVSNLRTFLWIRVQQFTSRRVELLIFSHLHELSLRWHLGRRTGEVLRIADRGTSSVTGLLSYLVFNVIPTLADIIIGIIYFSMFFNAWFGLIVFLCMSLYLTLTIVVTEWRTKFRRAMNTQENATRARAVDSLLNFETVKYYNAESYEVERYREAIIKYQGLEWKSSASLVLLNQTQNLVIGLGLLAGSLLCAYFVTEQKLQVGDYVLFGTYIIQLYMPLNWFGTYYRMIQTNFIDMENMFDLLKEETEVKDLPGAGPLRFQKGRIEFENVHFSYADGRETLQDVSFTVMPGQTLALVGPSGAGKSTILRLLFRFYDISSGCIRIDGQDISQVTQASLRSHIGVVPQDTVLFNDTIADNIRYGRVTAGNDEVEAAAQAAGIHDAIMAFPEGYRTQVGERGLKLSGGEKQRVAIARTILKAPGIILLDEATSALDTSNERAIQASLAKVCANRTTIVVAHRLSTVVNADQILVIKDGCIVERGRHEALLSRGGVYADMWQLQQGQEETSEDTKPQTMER

By inhibition is commonly meant the relative decrease from the control value, in per cent. In the case of `CCOC(=O)c1cccc(P(C)(C)=O)c1`, the percent of DMSO control GFP in [1] was 103% (inactive). In addition, the GFP response vs DMSO is 97.2% (inactive) in assay [2] and 90.1% (inactive) in assay [4]. In addition, the percent response of DMSO control in [3] was 114% (inactive). Also, in assay [5], the GFP response, % of DMSO is 104% (inactive). Further, the double positive events in assay [6] amounted to 62%. The vesicle binding response in [6] is 67.6% (inactive). Further, the inhibition in assay [7] is 5.77% (inactive); in [11] it was -7.26% (inactive); in assay [15], -7% (inactive). In [8], the superoxide response (% of plate) was 109% (inactive). Besides, the aptamer binding inhibition in assay [9] is 3% (inactive). In addition, the response was -6.13% (inactive) in assay [10] and -2.31% (inactive) in assay [12]. For the same compound, the binding (% of control) in assay [13] is 95.8% (inactive). The efflux inhibition (fraction of control) in assay [14] is -0.04 (inactive). In assay [16], the differentiation response was 6.11% (inactive).
Consider `COc1ccc(-c2cc(=Nc3ccc(C)cc3)c3ccccc3o2)cc1`, for which the percent of DMSO control GFP in assay [1] is 97.3% (inactive). Also, the GFP response vs DMSO is 106% (inactive) in assay [2] and 132% (inactive) in assay [4]. For the same compound, the percent response of DMSO control in [3] is 93.8% (inactive). Moreover, the GFP response, % of DMSO in [5] was 104% (inactive). Besides, the double positive events in [6] is 60.2%. Besides, in assay [6], the vesicle binding response is 195% (inactive). In addition, the results for the inhibition in assay [7], in assay [11] and in assay [15] were 16.8% (inactive), -0.02% (inactive) and 5% (inactive), respectively. The superoxide response (% of plate) in [8] was 99.5% (inactive). Also, in assay [9], the aptamer binding inhibition is 0% (inactive). Also, the results for the response in assay [10] and in assay [12] were -21.4% (inactive) and 7.52% (inactive), respectively. For the same compound, the binding (% of control) in assay [13] was 97.3% (inactive). Further, in assay [14], the efflux inhibition (fraction of control) is -0.04 (inactive). Also, the differentiation response in assay [16] is -9.91% (inactive).
Take `CC[C@H]1CN2CCc3cc(OC)c(OC)cc3[C@@H]2C[C@@H]1C[C@H]1NCCc2cc(OC)c(OC)cc21`: the percent of DMSO control GFP in assay [1] was 110% (inactive). The GFP response vs DMSO in assay [2] is 103% (inactive); in assay [4], 106% (inactive). Further, the percent response of DMSO control in [3] was 94.5% (inactive). In addition, the GFP response, % of DMSO in assay [5] is 99.9% (inactive). The compound also gave a double positive events in assay [6] of 60.1%. Besides, in assay [6], the vesicle binding response is 140% (inactive). The inhibition in assay [7] was -27.9% (inactive); in [11] it was 3.93% (inactive); in [15], -66% (inactive). For the same compound, the superoxide response (% of plate) in [8] is 86.3% (inactive). Further, in [9], the aptamer binding inhibition was -7% (inactive). Further, the response in assay [10] was 10.4% (inactive); in assay [12], -3.02% (inactive). Further, the binding (% of control) in assay [13] was 106% (inactive). For the same compound, the efflux inhibition (fraction of control) in assay [14] was -0.24 (inactive). Besides, the differentiation response in [16] is 14.4% (inactive).
Turning to `NCCCC(N)(C(=O)O)C(F)F` (stereo not drawn), the percent of DMSO control GFP in assay [1] was 93.5% (inactive). Also, the GFP response vs DMSO in assay [2] is 99.7% (inactive); in assay [4] it was 107% (inactive). Besides, the percent response of DMSO control in [3] is 98.6% (inactive). In addition, the GFP response, % of DMSO in assay [5] was 112% (inactive). In addition, the double positive events in assay [6] was 62.2%. In assay [6], the vesicle binding response is 174% (inactive). The inhibition in [7] is 5.61% (inactive); in assay [11], 13.1% (inactive); in assay [15], -5% (inactive). Also, the superoxide response (% of plate) in [8] was 105% (inactive). In addition, in [9], the aptamer binding inhibition is 3% (inactive). In addition, the results for the response in assay [10] and in assay [12] were 5.08% (inactive) and -10.9% (inactive), respectively. Also, in assay [13], the binding (% of control) is 97.7% (inactive). Also, in assay [14], the efflux inhibition (fraction of control) is -0.135 (inactive). Further, in [16], the differentiation response was -4.57% (inactive).
